# TGFb inhibitor: TGF-b pathway inhibition | HepG2 CAGA-GFP TGF-b/SMAD3 reporter, GFP fluorescence, 18 h; TGF-beta stimulated, 500 pg/mL final | Potency, µM (series often up to 46.1 µM), for inactives: top-dose activity, negative = inhibition, actives largely listed as inhibitors | 1.2% of 410,000 active | AID 588855; note: potency is the fitted concentration of half-maximal effect; % is set by controls: 0 for no effect and ±100 for the full control effect; nearly all actives have a fitted effect of over 65% in size
#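 HEPG2 CAGA-GFP reporter cells (1000/well, DMEM with 1% FBS) received compounds, then recombinant TGF-beta at 500 pg/mL final for 18 hours at 37 degrees C. Per-cell GFP summed per well was normalised to unstimulated and stimulated DMSO controls before curve fitting.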
# IL-1B inflam inh: inflammasome signaling inhibition, IL-1 beta readout | THP-1 LPS/ATP IL-1B secretion, AlphaLISA, 16 h; active compounds read low | activity change, % at 57.5 µM | 4.7% of 360,000 active; in the data active = activity change below about -50%; inconclusive = mostly about -30% to -49%; note: % is set by controls: 0 for no effect and ±100 for the full control effect
#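 THP-1 cells pretreated 1 hr with compounds (up to 57.5 uM final), then stimulated with LPS (250 ng/mL final) plus ATP (1.25 mM final); secreted IL-1B measured by AlphaLISA after 16 hr, decreased signal indicating inhibition.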
# DT40 TDP1 no CPT: qHTS for Inhibitors of human tyrosyl-DNA phosphodiesterase 1 (TDP1): qHTS in cells in absence of CPT | DT40 Tdp1-/- hTDP1 cells, no CPT, ATP luminescence, 48 h | Potency, µM (titrated, usually from 46.2 µM), inactives show at the top dose activity change, negative = growth inhibition, usual class: inhibitors | 15% of 420,000 active; note: potency is the fitted concentration of half-maximal effect; % is set by controls: 0 for no effect and ±100 for the full control effect; nearly all actives have a fitted effect of over 55% in size
#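 Stably hTDP1-transfected Tdp1-null chicken DT40 cells were treated with library compounds minus camptothecin and grown for at least 48 hr at 37 °C, after which cellular ATP was quantified by luminescence.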
# HepG2 viability: HepG2 cytotoxicity, counter-screen for TGF-b inhibitors. HepG2 CAGA-GFP viability, ATP luminescence, 18 h. Potency, µM (titrated, usually from 46.1 µM), for the others: top-dose activity change, negative = cytotoxicity, actives largely listed as cytotoxic. 0.76% of 410,000 active; note: potency is the fitted concentration of half-maximal effect
#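 CellTiter-Glo luminescence gave cytotoxicity after 18 hours at 37 degrees C. The cells were HepG2 CAGA-GFP in 1% FBS DMEM, stimulated with 500 pg/mL TGF-beta after compound addition. %Activity was normalised to no-cell wells (complete cell-killing) and DMSO (no toxicity), and curves were fitted and classified.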
# TDP1 block: TDP1 (human) enzyme inhibition; Q9NUW8; recombinant TDP1, AlphaScreen DNA substrate cleavage; Potency, µM (titrated, usually from 130 µM), for the others: top-dose activity change, negative = inhibition, hits mostly inhibitors; 0.28% of 350,000 active; note: potency is the fitted concentration of half-maximal effect; % is set by controls: 0 for no effect and ±100 for the full control effect; nearly all actives have a fitted effect of over 40% in size
# Target sequence (Q9NUW8 whole entry, looked up): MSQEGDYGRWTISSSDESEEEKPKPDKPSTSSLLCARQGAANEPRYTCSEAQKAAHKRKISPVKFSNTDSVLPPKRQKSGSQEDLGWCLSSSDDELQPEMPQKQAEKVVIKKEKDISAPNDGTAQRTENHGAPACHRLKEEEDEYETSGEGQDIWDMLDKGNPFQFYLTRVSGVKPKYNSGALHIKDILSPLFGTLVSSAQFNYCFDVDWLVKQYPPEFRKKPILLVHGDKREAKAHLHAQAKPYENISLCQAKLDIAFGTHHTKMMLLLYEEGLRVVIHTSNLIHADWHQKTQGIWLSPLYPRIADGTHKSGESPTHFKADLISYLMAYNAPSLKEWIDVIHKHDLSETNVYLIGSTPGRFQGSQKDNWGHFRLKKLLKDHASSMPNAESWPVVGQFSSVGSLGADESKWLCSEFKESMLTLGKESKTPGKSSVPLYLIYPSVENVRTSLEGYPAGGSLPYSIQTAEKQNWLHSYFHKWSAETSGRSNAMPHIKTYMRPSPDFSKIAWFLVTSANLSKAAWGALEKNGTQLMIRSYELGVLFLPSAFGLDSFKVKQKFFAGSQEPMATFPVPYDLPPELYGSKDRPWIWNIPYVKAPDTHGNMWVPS
#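 Signal: AlphaScreen proximity between streptavidin donor and anti-FITC acceptor beads on intact substrate. Reaction: Tdp1 1 nM, substrate 15 nM final, 5 min RT after 15 min compound preincubation.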
# TDP1 cell CPT: growth inhibition of DT40 Tdp1-/-;hTDP1 cells with camptothecin (screen for TDP1 inhibitors). chicken DT40 Tdp1-/-;hTDP1 cells + 20 nM CPT, ATP luminescence, 48 h. 12% of 420,000 active. AID 686979. Potency, µM (series often up to 46.2 µM), for the others: at the top dose activity change, negative = growth inhibition, actives largely listed as inhibitors; note: potency is the fitted concentration of half-maximal effect; % is set by controls: 0 for no effect and ±100 for the full control effect; nearly all actives have a fitted effect of over 55% in size
#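 Chicken DT40 Tdp1-/- cells stably complemented with human TDP1 were seeded at 400 cells/well in medium containing 20 nM camptothecin, exposed to pin-transferred compounds, and grown at 37 °C for at least 48 hr. Viability was read as ATP luminescence.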
# Numbers without * were called inactive; ? = inconclusive; nt = no result given; + = active, no number; [ ] = dose if it differs, or a comment. The list is not random: actives were taken first. Their share in the collection is about 19%. Unless noted, calls come from the whole dose curve; as a rule, active = well fitted curve in the direction sought with a large enough effect; inconclusive = small, poorly fitted or top-dose-only effect, or another doubt; inactive = no such curve, though single readings can be large; an effect the other way counts as inactive or inconclusive.
SMILES,TGFb inhibitor,IL-1B inflam inh,DT40 TDP1 no CPT,HepG2 viability,TDP1 block,TDP1 cell CPT
C/C(CC1CC(C)OC1=O)=N\NC(N)=S (stereo not drawn),1.5%,22.2,15.0%,-10.4%,-4.4%,-11.2%
Cc1ccc(C(=O)N/N=C/c2ccc([N+](=O)[O-])s2)cc1,?,-18.7,7.31µM*,-29.1%,?,8.2µM*
CN(Cc1ccccc1)C(=O)c1ccc(NC(=O)Cc2ccc(NC(=O)C3CCCN(C(=O)CCc4ccccc4)C3)cc2)cc1 (stereo not drawn),-39.6%,27.3,14.6µM*,-24.8%,nt,10.3µM*
Cc1ccc2c(c1)-c1c(ssc1=S)C(C)(C)N2C(=O)c1ccco1,?,-56.8*,16.4µM*,-15.4%,9.8%,?
COc1cc(Cl)c(C)cc1NC(=O)c1cc(CN2CCOCC2)on1,-2.2%,nt,?,-25.4%,3.2%,?
CC(=O)NC(c1ccc(N(C)C)cc1)c1cc(Cl)c2cccnc2c1O (stereo not drawn),?,61.0,6.51µM*,-14.9%,nt,4.61µM*
Cc1ccc(-n2c(C)cc(/C=N/NC(=O)c3ccncc3)c2C)cc1,-8.3%,11.2,-16.6%,-0.3%,8.2%,?
O=C(CSc1nc2c([nH]c3ccccc32)c(=O)n1-c1ccc(F)cc1)NCc1ccc(F)cc1,-6.7%,nt,14.6µM*,-14.6%,6.6%,?
COCCCNc1ccn2nc(-c3cc(OC)c(OC)c(OC)c3)cc2n1,3.1%,-18.5,?,-12.6%,nt,?
COc1cc(OC)c2c(-c3cccc(-c4cccc(C)c4)c3)cc(=O)oc2c1,?,85.8,3.66µM*,-23.5%,-0.1%[56.1 µM],4.11µM*
O=C(N/N=C/c1ccc(O)c2ncccc12)c1cccc(Br)c1,12.6µM*,120.7,4.61µM*,-54.6%,9.2%,3.66µM*
NNC(=O)c1sc(-c2ccc(Cl)cc2)cc1N,3.8%,-77.6*,-7.2%,-34.7%,-5.3%,-11.3%
COc1ccc(C(=O)COC(=O)CCN=C2NS(=O)(=O)c3ccccc32)c(OC)c1,-4.8%,2.9,-3.8%,-1.7%,nt,-6.8%
COc1ccc(-c2ccc3c(c2)[C@@H]2C[C@H](N(C)C(=O)C(C)(C)C)[C@H]([C@H](C)O)C(=O)N2CC3)cc1,-16.6%,-8.1,?,-9.1%,nt,?
COc1cc(CCNC(=O)c2ccccc2NC(=O)C2=C(C)OCCS2)cc(OC)c1OC,-18.3%,-15.8,?,-1.0%,2.0%,-67.3%
Cc1ccc(CNC(=O)c2ccc3c(c2)NC(=O)C(CS(=O)(=O)Cc2cccc(F)c2)N3)cc1 (stereo not drawn),12.0%,nt,3.8%,-6.7%,7.4%,-9.7%
COC(=O)C(=Cc1ccc(OCc2ccc([N+](=O)[O-])cc2)c(OC)c1)C(=O)OC,?,-91.8*,13µM*,-62.1%,7.9%,9.2µM*
COc1ccccc1NC(=O)CSc1ncc2c(n1)-c1cc(Cl)ccc1N(C)S2(=O)=O,-1.0%,nt,10.3µM*,-18.5%,2.6%,7.31µM*
Cc1cccc(S(=O)(=O)NC(=O)C2(C)CCN2C(=O)c2ccccc2CCc2ccccc2)c1 (stereo not drawn),1.9%,0.0,+,-11.9%,nt,?
COc1ccc(CNC(=O)C(C)n2nc(C)c3c(C)n(-c4ccc(C)cc4)nc3c2=O)cc1 (stereo not drawn),?,-15.2,?,-26.9%,1.0%,18.4µM*
C#CCNC(=O)C[C@@H]1C[C@@]2(C(=O)OC)CCCCC=C2N(CCCCCCCC)C1=O,nt,-13.1,23.1µM*,nt,nt,16.4µM*
NC(=O)C1=C[C@@H](c2ccc(C(F)(F)F)cc2)C[C@@H](OCc2ccc(CO)cc2)O1,-12.0%,-12.7,14.6µM*,-12.5%,3.8%,?
COc1ccc(CSCC(=O)N/N=C/c2ccccc2O)cc1,-21.7%,115.4,2.59µM*,-18.7%,8.1%,2.91µM*
CCC1CN(C(=O)Nc2ccccc2F)c2cc(C)ccc2O1 (stereo not drawn),0.0%,nt,?,-1.3%,-6.5%,?
COc1ccc(S(=O)(=O)N2CCc3ccccc32)cc1C(=O)Nc1ccc(C(N)=O)cc1,?,0.0,?,-89.9%,-12.2%,23.1µM*
SMILES,TGFb inhibitor,IL-1B inflam inh,DT40 TDP1 no CPT,HepG2 viability,TDP1 block,TDP1 cell CPT
CCOC(=O)c1sc(N2C(=O)c3oc4ccc(C)cc4c(=O)c3C2c2ccccc2F)nc1C (stereo not drawn),22.6%,nt,-7.4%,3.1%,6.3%,18.1%
CC1CCCN(c2nc3c(c(=O)[nH]c(=O)n3C)n2CCSc2nc3ccccc3o2)C1 (stereo not drawn),-8.0%,11.6,-17.9%,-17.7%,6.5%,-7.1%
CSc1ccccc1OCc1cc(C(=O)N2CCc3c(Cl)cccc3C2)no1,?,?,?,-33.5%,2.0%,23.1µM*
COc1cccc(N2CCN(C(=O)c3cccn3-c3nnc(N4CCCC4)s3)CC2)c1,-22.3%,nt,?,-17.3%,5.3%,?
CCCCCCCCCC(=O)N[C@@H]1c2cc(OC)c(OC)cc2C[C@H]1O,-8.7%,0.0,16.4µM*,-12.4%,0.3%[56.1 µM],?
COc1cccc(/C=C2\SC(=S)N(CCC(=O)NCCc3ccc(O)cc3)C2=O)c1,?,-84.9*,?,-54.4%,3.0%,18.4µM*
O=C(CSc1cccc2cccnc12)Nc1ccccc1F,?,-1.2,?,-48.9%,1.4%,?
O=C(Nc1cc(S(=O)(=O)N2CCCCC2)ccc1Cl)C1=NN(c2ccccc2)C(=O)CC1,5.7%,82.5,8.2µM*,0.6%,-1.7%,?
COc1cccc(CN(C)C(=O)c2ccc(COc3ccc(Cl)cc3)cc2)c1OC,?,?,?,-8.3%,-1.4%[0.0935 µM],?
Cc1ccc(OCCn2cc(C(=O)C3CCCCC3)c3ccccc32)cc1,-10.7%,nt,18.4µM*,-32.5%,-8.5%,20.6µM*
Cc1cccc(-c2nc3c4ccccc4n(Cc4cccc(Cl)c4)c(=O)n3n2)c1,1.5%,nt,10.3µM*,-31.8%,6.4%,20.6µM*
Cc1cc(C)c(C(N)=O)c(SCC(=O)c2ccc(Cl)cc2)n1,-2.6%,-20.5,?,-32.9%,2.0%,?
COc1ccc(NC(=S)N=Nc2c(O)[nH]c3ccccc23)cc1,6.31µM*,34.1,5.8µM*,-22.0%,10.3%,8.2µM*
CCOc1ccc(S(=O)(=O)N2CCOCC2)c2ccccc12,-1.3%,9.8,-28.7%,1.2%,2.0%,-26.2%
O=C1OCC2=C1C(c1ccc(F)cc1)c1cc3c(cc1N2)OCO3 (stereo not drawn),?,55.9,0.0326µM*,4.8%,2.4%,0.164µM*
Cc1cc(SCC(=O)N/N=C/c2ccc(O)c(O)c2O)c(C)cc1Br,-29.4%,23.3,4.61µM*,-7.2%,9.1%,3.26µM*
CCOc1ccc(Oc2c(/C=N/NC(=O)C3CC3)c(C)nn2-c2ccccc2)cc1,-4.5%,6.2,14.6µM*,-8.1%,3.4%,?
CCC(Cn1nnc2ccccc2c1=O)NC(=O)Nc1ccccc1OC (stereo not drawn),-23.0%,nt,?,4.0%,7.0%,?

# Screens as filed in PubChem.
